Experimental data published in PubChem BioAssay AID2546 (National Center for Advancing Translational Sciences (NCATS), 2010).
The campaign covered roughly 310,000 compounds. About 11,000 (3.5%) were called active. A call without a number means that no potency is given here. About 8% were inconclusive and are not listed. For the sample, actives were picked, then their nearest neighbours and some compounds at random. A number with no mark means an inactive call. Calls follow the shape of the dose curve; as a rule, active = well fitted inhibition curve with a large enough effect; inconclusive = small, poorly fitted or top-dose-only effect, or effect the other way; inactive = flat fitted curve, though single readings scatter.
Potency is read from the fitted curve at half-maximal effect.

Assay: VP16 counterscreen qHTS for inhibitors of ROR gamma transcriptional activity;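 also: Gal4-VP16 expression switched on by copper sulfate through the metallothionein promoter; nearly all actives have a fitted effect of over 50% in size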
Details: Drosophila S2 Gal4-VP16 UAS-luciferase, luminescence, 20 h; series mostly up to 53.6 µM
For `CCOc1ccc(C)cc1S(=O)(=O)NC1CCCCCC1`, the Potency was “inactive”.
In the case of `COc1ccc2[nH]cc(CCN3C(=O)c4ccc(C(=O)O)cc4C3=O)c2c1`, the Potency is reported as “inactive”.
With `CC(C)CC(=O)N1CCN(Cc2cccc(Cl)c2)CC1` the Potency was “inactive”.
In the case of `CCOC(=O)N1CCN(C(c2cccnc2)c2ccc3cccnc3c2O)CC1` (configuration not stated), the Potency is reported as 6.31 µM (active).
With `O=C(CN1C(=O)COc2ccc(Cl)cc21)Nc1ccc(N2CCOCC2)cc1` the Potency was “inactive”.
In the case of `COC(=O)c1c(NC(=O)COc2ccc(Cl)cc2Cl)sc2c1CC(C)(C)NC2(C)C`, the Potency is reported as 22.4 µM (active).
For `O=C(Nc1ccccc1F)c1ccc2c(c1)OCO2`, the Potency was “inactive”.
For `CCN1CC(CN(C)Cc2nc(-c3ccc(Cl)cc3)no2)CC1=O` (configuration not stated), the Potency was 10 µM (active).
In the case of `Cc1ccc(-c2cc(C(=O)NN)n[nH]2)o1`, the Potency is reported as “inactive”.
With `Cc1cc(C(=O)N/N=C/c2ccccc2[N+](=O)[O-])c(C)o1` the Potency was “inactive”.
With `Cc1cccc(C)c1NC(=O)C(c1ccccc1)N1CC(=O)Nc2ccccc21` (configuration not stated) the Potency was “inactive”.
In the case of `CCc1c(C)nc(SCC(=O)NC2CCCC2)[nH]c1=O`, the Potency is reported as “inactive”.
With `COc1ccc(Sc2nc(-c3ccccc3)ncc2OC)cc1` the Potency was “inactive”.
For `CC1=C/C(=N\OS(=O)(=O)c2ccccc2)C=CC1=O`, the Potency was 1.12 µM (active).
In the case of `COc1ccccc1OCc1ccc(C(=O)NC(C)c2ccccc2)o1` (configuration not stated), the Potency is reported as “inactive”.
In the case of `Cc1ccc(S(=O)(=O)c2c[nH]c3ccc(C)cc3c2=O)cc1`, the Potency is reported as “inactive”.
In the case of `Cc1ccc(OCc2nc3ccccc3n2C)cc1`, the Potency is reported as “inactive”.
With `O=C(CCNC(=O)c1ccc([N+](=O)[O-])cc1)Nc1ccccc1N1CCOCC1` the Potency was “inactive”.
In the case of `S=C(NNC(=S)NC1CC2C=CC1C2)NC1CC2C=CC1C2` (configuration not stated), the Potency is reported as “inactive”.
In the case of `Cc1ccc(NC(=O)C2CCN(S(=O)(=O)c3ccc4c(c3)NC(=O)CO4)CC2)cc1C`, the Potency is reported as “inactive”.
For `CCOc1ccccc1N=C1NC(=O)CS1`, the Potency was “inactive”.
With `COc1ccc(CC(=O)N[C@@H](CCSC)c2nc3ccccc3[nH]2)cc1` the Potency was “inactive”.
For `COc1ccc2nc(C)cc(Nc3cccc(C(=O)O)c3)c2c1`, the Potency was “inactive”.
In the case of `Cc1cc(Cl)c2oc(C(=O)NC(C)c3ccncn3)c(C)c2c1` (configuration not stated), the Potency is reported as “inactive”.
For `COc1ccc(C(=O)N/N=C(\C)CC(=O)Nc2ccc(Cl)cn2)cc1`, the Potency was “inactive”.
In the case of `O=C(CNC(=O)c1cccnc1)N/N=C/c1cccnc1`, the Potency is reported as “inactive”.
For `S=c1[nH]nc(COc2ccccc2)n1-c1ccccc1`, the Potency was 10 µM (active).
For `CCN(CC)c1ccc(/C=N/NC(=O)c2cnccn2)c(O)c1`, the Potency was 5.62 µM (active).
For `C/C(=N\NC(=S)NCc1ccccc1)c1ccc(Cl)cc1`, the Potency was 0.794 µM (active).
In the case of `Cc1ccc(OCc2n[nH]c(=S)n2-c2ccc(C)cc2)cc1`, the Potency is reported as “inactive”.
In the case of `CCOc1ccccc1N1C(=O)CC(Sc2nccc(C)n2)C1=O` (configuration not stated), the Potency is reported as 17.8 µM (active).
For `CN1/C(=C\C(=O)c2cccnc2Cl)C(C)(C)c2ccccc21`, the Potency was “inactive”.
With `C#CC(C)(C)NC(=O)c1cnc(-c2ccccc2)nc1-c1ccccc1` the Potency was “inactive”.
With `Clc1ccc(C2CC(c3cccs3)n3ncnc3N2)cc1Cl` (configuration not stated) the Potency was 17.8 µM (active).
In the case of `COc1ccccc1-n1c(SCC(=O)Nc2cccc(C(=O)O)c2)nnc1-c1ccccc1O`, the Potency is reported as “inactive”.
In the case of `O=C(c1ccc2nc(N3CCOCC3)sc2c1)N1CCN(c2ccc(Cl)cc2)CC1`, the Potency is reported as “inactive”.
With `COc1ccc(CNc2cc(C)cc(C)c2)cc1OC` the Potency was “inactive”.
With `CN(CCO)c1ccc(/C=N/Nc2nncc3ccccc23)cc1` the Potency was 11.2 µM (active).
In the case of `Cc1nc([N+](=O)[O-])cn1CC(=O)Nc1ccc(Cl)cc1`, the Potency is reported as “inactive”.
With `O=C(CCCCCNC(=O)c1ccccc1)N/N=C/c1ccccc1` the Potency was “inactive”.
With `Cc1nc(NNC(=O)c2ccccc2)cc(-c2ccccc2)n1` the Potency was “inactive”.
For `CC(C)CCN(C(=O)c1csnn1)C(C(=O)NC1CCCC1)c1ccccc1` (configuration not stated), the Potency was “inactive”.
With `Cc1cc(C)cc(N(CC(=O)NC2CCCC2)C(=O)CCC(=O)Nc2cc(C)on2)c1` the Potency was “inactive”.
With `O=C(Nc1ccccc1)c1ccco1` the Potency was “inactive”.
With `O=C(Nc1cccc(C(F)(F)F)c1)c1cnccn1` the Potency was “inactive”.
In the case of `CSc1nc2ccc(S(=O)(=O)N3CCc4ccccc43)cc2s1`, the Potency is reported as “inactive”.
In the case of `COc1ccccc1N1CCN(C(=O)CCS(=O)(=O)c2ccc3c(c2)NC(=O)C(C)S3)CC1` (configuration not stated), the Potency is reported as “inactive”.
For `Cc1ccccc1-n1c(C)cc(/C=N/NC(=O)c2ccc(CN3CCOCC3)cc2)c1C`, the activity, negative = inhibition was -2.91% [at 0.365 µM].
For `CCOC(=O)c1c(S(=O)(=O)Nc2cccc(Cl)c2)c(C)n(C)c1C`, the Potency was “inactive”.
In the case of `COc1ccc(-c2cn3cccnc3n2)cc1`, the Potency is reported as “inactive”.
In the case of `Cc1ccccc1C(=O)Nc1ccc(N2CCCCCC2)cc1`, the Potency is reported as “inactive”.
For `CCOC(=O)c1ccc2[nH]c3c(c2c1)CCCC3NC=O` (configuration not stated), the Potency was “inactive”.
With `O=C(O)/C=C/c1ccc2c(c1)OCCO2` the Potency was “inactive”.
For `Cc1nc2ccc(C(=O)O)cc2[nH]1`, the Potency was “inactive”.
In the case of `CCn1c(-c2ccoc2C)n[nH]c1=S`, the Potency is reported as “inactive”.
In the case of `Cc1cc(=O)[nH]c(SCc2cccc(F)c2)n1`, the Potency is reported as “inactive”.
With `CCOC(=O)c1ccccc1NC(=O)CC1Nc2ccccc2NC1=O` (configuration not stated) the Potency was “inactive”.
For `COc1ccc(-n2ncc3c2CC(C)(C)CC3NC(=O)CCc2c(C)noc2C)cc1` (configuration not stated), the Potency was “inactive”.
For `CCOc1ccc(C(=O)COC(=O)c2ccc(-n3cnnn3)cc2)cc1`, the Potency was “inactive”.
In the case of `Cc1ccc(SCCSc2ncccn2)cc1`, the Potency is reported as “inactive”.
In the case of `S=C1NC(c2ccccc2)=NCN1c1ccc(Br)cc1`, the Potency is reported as 20 µM (active).
In the case of `CCCc1cc(C(=O)N2CCCC(CO)(CCCc3ccccc3)C2)n(C)n1` (configuration not stated), the Potency is reported as “inactive”.
For `Cc1ccc(CC2S/C(=C(/C#N)C(=O)N3CCOCC3)N(c3ccccc3)C2=O)cc1` (configuration not stated), the Potency was “inactive”.
For `CCOCCCNc1c(CC)c(C)c(C#N)c2nc3ccccc3n12`, the Potency was “inactive”.
With `COc1ccc(Nc2cc(C)nc(-n3nc(C)cc3C)n2)cc1` the Potency was 1.12 µM (active).
In the case of `COc1cc2cc(C(=O)N/N=C/c3cccc(OC)c3OC)[nH]c2cc1OC`, the Potency is reported as “inactive”.
In the case of `COc1ccc(S(=O)(=O)N2CCC(C(=O)NCc3ccco3)CC2)cc1C`, the Potency is reported as “inactive”.
With `C=CCNC(=O)CSc1nc2scc(-c3ccco3)c2c(=O)n1CC=C` the Potency was “inactive”.
With `COc1ccc(C(=O)NNC(=S)NC(=O)c2ccccc2[N+](=O)[O-])cc1` the Potency was “inactive”.
In the case of `OC(COc1ccc2ccccc2c1)CN1CCOCC1` (configuration not stated), the Potency is reported as “inactive”.
In the case of `Cc1cc(C(=O)N/N=C/c2ccccn2)c2ccccc2n1`, the Potency is reported as “inactive”.
In the case of `CCn1c(O)c(N=NC2=NC(=O)CS2)c2cc(C)ccc21`, the Potency is reported as 12.6 µM (active).
With `Cc1ccc(N/C=C/C(=O)c2ccccc2)cc1C` the Potency was “inactive”.
With `COc1cccc(CNC(=O)CCCC(=O)Nc2cccc([N+](=O)[O-])c2)c1` the Potency was “inactive”.
In the case of `COc1cc2c(cc1OC)C(c1cccc([N+](=O)[O-])c1)=NCC2`, the Potency is reported as “inactive”.
For `O=C(O)CN1c2cccc3cccc(c23)S1(=O)=O`, the Potency was “inactive”.
In the case of `CCOC(=O)CCNC(=O)N1CCCC(C(=O)c2ccccc2SC)C1` (configuration not stated), the Potency is reported as “inactive”.
With `O=C(O)c1ccccc1C(=O)NC1=NN(c2ccccc2)CC1` the Potency was “inactive”.
In the case of `CCOC(=O)C1CCCN(CCSc2ccc(C)cc2)C1` (configuration not stated), the Potency is reported as “inactive”.
For `Cc1nn2c(NCCN(C)C)c3c(nc2c1-c1ccccc1)CCC3`, the Potency was 0.794 µM (active).
In the case of `CCN(C(=O)c1cc([N+](=O)[O-])ccc1NCc1cccnc1)c1ccccc1`, the Potency is reported as “inactive”.
For `COc1ccc(CCNC(=O)CSCc2ccc(Br)cc2)cc1OC`, the Potency was “inactive”.
For `O=C(NC(=S)N1CCN(Cc2ccccc2)CC1)c1ccccc1`, the Potency was 3.55 µM (active).
For `COc1ccc(C(=O)O/N=C(\N)Cc2ccc(Cl)cc2Cl)cc1OC`, the Potency was 7.08 µM (active).
With `Cn1c(Cn2nnc3ccccc32)nnc1SCC(=O)c1ccccc1F` the Potency was 7.08 µM (active).
With `COc1ccccc1CN1CCN(C(c2ccccc2)c2ccccc2)CC1` the Potency was “inactive”.
For `O=C(CN1C(=O)C2C3CCC(C3)C2C1=O)Oc1ccc2ccccc2c1` (configuration not stated), the Potency was “inactive”.
In the case of `O=C(Cc1cccc2ccccc12)NNC(=O)Nc1ccc(Cl)cc1`, the Potency is reported as “inactive”.
In the case of `CCCCC(C(=O)NC(C)(C)C)N(Cc1ccccc1)C(=O)c1snc(C(N)=O)c1N` (configuration not stated), the Potency is reported as “inactive”.
For `CC1(C(=O)NCCc2c[nH]c3ccccc23)C=CC2(CCCCC2)N1C(=O)c1ccccc1` (configuration not stated), the Potency was “inactive”.
In the case of `O=[N+]([O-])c1ccccc1N/N=C1\CCc2ccccc21`, the Potency is reported as “inactive”.
For `Cc1cccc(OCCC(=O)Nc2ccccc2C(N)=O)c1`, the Potency was “inactive”.
For `CCCn1c(NC(=O)C23CC4CC(CC(O)(C4)C2)C3)nc2ccccc21`, the Potency was 5.62 µM (active).
For `C=CCn1c(C23CC4CC(CC(C4)C2)C3)n[nH]c1=S`, the Potency was 2.51 µM (active).
For `COc1ccccc1-c1nnc(NC(=O)c2ccc3ncsc3c2)o1`, the Potency was 0.501 µM (active).
For `Cc1ccc(C)c(N2CCN(S(=O)(=O)c3c(C)[nH]c(C)c3C(=O)N3CCCC3)CC2)c1`, the Potency was “inactive”.
In the case of `O=C(O)COc1ccc(-c2nccc(-c3cccs3)n2)cc1`, the Potency is reported as 15.8 µM (active).
With `O=C(COC(=O)c1ccc(Oc2ccccc2)cc1)Nc1nnc(-c2ccccc2)o1` the Potency was 5.62 µM (active).
With `CCc1ccc(OCC(=O)N(Cc2ccccc2)C2CCS(=O)(=O)C2)cc1` (configuration not stated) the Potency was “inactive”.
For `CCCC(C)NC(=O)C1CCN(C(=O)C2CC(=O)N(c3ccc(C)cc3)C2)CC1` (configuration not stated), the Potency was “inactive”.
In the case of `CCc1ccc2c(c1)C(c1ccc([N+](=O)[O-])cc1)=NNC(c1ccccc1)=N2`, the Potency is reported as “inactive”.
In the case of `COc1c(O)cc2oc(-c3ccc(O)c(O)c3)cc(=O)c2c1O`, the Potency is reported as “inactive”.
In the case of `CCCc1nc(SCC(=O)N2CCCC2)c2c(=O)n(C)c(=O)n(C)c2n1`, the Potency is reported as “inactive”.
In the case of `O=S(=O)(NCc1ccco1)c1cnc(Cl)c(Cl)c1`, the Potency is reported as “inactive”.
For `COc1ccc(CCc2nc(-c3cccs3)no2)cc1`, the Potency was “inactive”.
In the case of `O=S(=O)(NC1CCCCC1N1CCN(c2ccccc2F)CC1)c1ccccc1` (configuration not stated), the Potency is reported as “inactive”.
In the case of `O=C(CCCC(=O)N1CCN(c2cccc(Cl)c2)CC1)c1ccccc1`, the Potency is reported as “inactive”.
For `CC(C)OCCCNC(=O)c1cc(Sc2ccc(F)cc2)nc2ccccc12`, the Potency was “inactive”.
In the case of `CCC1CCCCN1C(=O)CSc1nc2c(c(=O)n1C)SC(C)C2` (configuration not stated), the Potency is reported as “inactive”.
With `CC(C)OCCCNc1ncnc2c1[nH]c1ccc(F)cc12` the Potency was 2.82 µM (active).
For `O=C(NC1CCN(Cc2ccccc2)CC1)c1c(F)cccc1F`, the Potency was “inactive”.
For `COCCNc1nc(-n2nc(C)cc2C)nc2sc3c(c12)CCCC3`, the Potency was 3.16 µM (active).
